From PubChem BioAssay (NCI)
Compounds without any hit were thinned out: in the full panel of roughly 83,000, 20% have a hit.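 Cell lines were cultured in 96-well plates, exposed to a single compound concentration, and assessed for percent growth 48 hours later.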 Active and inactive are the calls of the source.

test system: KM12 colon; assay: NCI-60 one-dose screen, 48 h (100 = growth as untreated, 0 = no growth, -100 = all killed); details: 10 µM unless noted
Method: Growth inhibition of the KM12 human tumor cell line is measured as a screen for anti-cancer activity. Cells are grown in 96 well plates and exposed to the test compound for 48 hours. Compounds are tested at a single concentration, which is 10^-5 M for most compounds. The reported endpoint is percent growth (GI% or GIPRCNT), where numbers from 0 - 100% represent growth inhibition, and numbers from -100% - 0 represent cell death. For example, a value of 40 represents 60% growth inhibition. A value of 0 means no net growth occurred over the course of the experiment. A value of -40 indicates 40% of cells at the beginning of the experiment died by the end of the experiment. A value of -100 means all cells are dead at the end of the experiment.
NCI-60 Human Tumor Cell Lines Screen was performed using the standard one-dose NCI protocol, which is described in more detail at https://dtp.cancer.gov/discovery_development/nci-60/default.htm.
Compounds with GIPRCNT values below 10 were considered active. Activity score was based on GIPRCNT using the following formula: […]
Score is 0 for GIPRCNT values of 100 or above, 50 for GIPRCNT values of 0, and 100 for GIPRCNT values of -100.

SMILES | growth
CCOC(=O)C1=C(C)NC(SCc2nnc(-c3ccc(Cl)cc3)o2)=NC1c1ccc(Br)cc1 (stereo not given) | 76% (inactive)
COc1c(B(O)O)cccc1-c1nc2c(F)cc3n[nH]c(C)c3c2c2c1CCCC2 | 20.5% (inactive)
CC[C@H](Nc1nc(N)nc(C2CC2)c1C#N)c1nc2cccc(NCc3ccc(C(=O)NO)cc3)c2c(=O)n1-c1ccccc1 | 8.71% (active)
CC[C@H](Nc1nc(C)nc(N)c1C#N)c1nc2cccc(NCc3ccc(C(=O)NO)cc3)c2c(=O)n1-c1ccccc1 | 13.3% (inactive)
O=C(Cc1ccc(Nc2ccnc(C(F)(F)F)c2)cc1)N/N=C/c1ccccc1O | 30.7% (inactive)
Cc1cccc(C(=O)O)n1 | 110% (inactive)
COc1ccc(C(=O)/C=C/c2cn(-c3ccccc3)nc2-c2cccc(Nc3ccnc4cc(Cl)ccc34)c2)cc1 | 94.9% (inactive)
COc1cc2nccc(Oc3ccc(NC(=O)C4(C(=O)Nc5ccc(F)cc5)CC4)cc3)c2cc1OC(=O)c1ccc(N)cc1 | 12.3% (inactive)
COc1ccc(NC(=O)/C=C/c2ccc(Cl)c(Cl)c2)cn1 | 78.2% (inactive)
O=C(Cn1nncc1CN1C(=O)CSC1=O)Nc1ccc(F)cc1 | 106% (inactive)
O=c1[nH]cnc2nc[nH]c12 | 196% (inactive)
Oc1ccc(Nc2ncnc3c2sc2ncccc23)cc1 | 50.6% (inactive)
N#Cc1nc(-c2cccc(Br)c2)cc(-c2ccc(Nc3nc(N4CCCCC4)nc(N4CCCCC4)n3)cc2)c1N | -1.24% (active)
CCN(CC)Cc1cc(Nc2ccnc3cc(Cl)ccc23)cc(-c2ccc(Cl)cc2)c1O | 34.5% (inactive)
CCN(CC)c1ccc2nc3c4ccccc4c(=O)cc-3n(-c3ccccc3)c2c1 | -5.68% (active)
CCNS(=O)(=O)c1ccc(C)cc1 | 108% (inactive)
COc1ccc(C2CC(c3cccc(Nc4ccnc5cc(Cl)ccc45)c3)=NN2c2ccc(Cl)cc2)cc1 (stereo not given) | 22.2% (inactive)
Cc1cc(C)c([O-])c(CN(C)CCN(C)Cc2cc(C)cc(C)c2[O-])c1.O=C([O-])c1cccc(C(=O)[O-])n1.[Ti+4] | 11% (inactive)
NC(N)=N/N=C\c1ccc(OCc2ccccc2)cc1 | 58.8% (inactive)
CCCCCCCCCCCCCCCCS(=O)(=O)Nc1cc(C(=O)NN)cc(C(=O)NN)c1 | 73% (inactive)

SMILES | growth
COc1cc(C2CC(c3ccc(Cl)cc3)=NN2C=O)ccc1OS(=O)(=O)c1ccc(C)cc1 (stereo not given) | 93.4% (inactive)
CC(=O)OC1Oc2ccccc2-c2oc3nc(=N)n(C)c-3cc21 (stereo not given) | 209% (inactive)
COc1ccc(-c2[nH]nc(N)c2-c2cc(OC)c(OC)c(OC)c2)cc1 | 3.55% (active)
C=CCn1c(SCC(=O)Nc2ccc(C(=O)/C=C/c3ccccc3)cc2)nnc1-c1ccc(OC)c(OC)c1 | 57.3% (inactive)
COc1ccc(-c2cnc3ccnn3c2-c2cc(OC)c(OC)c(OC)c2)cc1 | 16.1% (inactive)
CC1C2CCC(C2)C1COCCOCCO (stereo not given) | 110% (inactive)
Nc1c(C(=O)c2ccc(Br)cc2)sc2nc3c(cc12)CCCC3 | 75.4% (inactive)
N#Cc1c(N)c(C(=O)c2ccc3c(c2)OCCO3)n2c1CCCC2 | 24.1% (inactive)
Cc1cc(C#Cc2ccccc2)ccc1-n1c(/C=C/c2ccc(F)cc2)nc2ccccc2c1=O | 62.5% (inactive)
COc1ccc2c(c1)N(CCO)C1=C(C(=O)OC1)C2c1cccc(Br)c1 (stereo not given) | -31.2% (active)
Cn1c(=O)c2c3c(oc2c2ccccc21)C(=O)c1ccccc1C3=O | 91.5% (inactive)
CCOC(=O)c1ccc(N(CCC(=O)O)C(C)=O)cc1 | 117% (inactive)
Fc1ccc2nc(-c3ccc(-c4noc(-c5ccc(Cl)cc5)n4)cc3)[nH]c2c1 | 93.1% (inactive)
CCCCCCCCCCCCCCCc1cc(O)ccc1[N+](=O)[O-] | 89.3% (inactive)
Cc1ccc2cc3c(NC(=O)c4cccnc4)nn(C)c3nc2c1 | 85.6% (inactive)
O=C1c2ccccc2C(=O)c2c1oc1ccc3ccccc3c21 | 61.6% (inactive)
COC1CC(N)C2OC(c3ccccc3)OCC2O1 (stereo not given) | 103% (inactive)
Cc1nc2n[nH]c(N)c2nc1C | 106% (inactive)
Cc1n(Cc2ccc3ccccc3n2)cc[n+]1Cc1ccc2ccccc2n1 | 50.6% (inactive)
COCCn1c(Nc2ccc(C(=O)NO)cc2)nc2ccccc21 | 51.9% (inactive)
